In PubChem BioAssay AID2283220 (EPA ToxCast) one finds AC50 and outcome data, which are given here for three compounds.

Records with an inconclusive call do not appear. Active and inactive are the calls of the source. Rule for the calls: active = hit-call score of the fitted dose curve at least 0.9, where 1 is the maximum; inconclusive = response in the unintended direction; inactive = score below 0.9.

In this assay the target is human Serum/Glucocorticoid Regulated Kinase 1 (SGK1), SGK1 (gene 6446) (UniProt O00141). The assay can be described thus: NVS_ENZ_hSGK1: NovaScreen (NVS) Enzymatic Assay for human Serum/Glucocorticoid Regulated Kinase 1 (SGK1). Here is the method: NVS_ENZ_hSGK1 is a biochemical, single-readout assay that uses extracted gene-proteins in a cell-free assay. Measurements were taken 1 hour after chemical dosing in a 96-well plate.NVS_ENZ_hSGK1 is one of one assay component(s) measured or calculated from the NVS_ENZ_hSGK1 assay. It is designed to make measurements of enzyme activity, a form of enzyme reporter, as detected with fluorescence intensity signals by Fluorescence and electrophoretic mobility shift technology.Data from the assay component NVS_ENZ_hSGK1 was analyzed into 1 assay endpoint. This assay endpoint, NVS_ENZ_hSGK1, was analyzed in the positive analysis fitting direction relative to DMSO as the negative control and baseline of activity. Using a type of enzyme reporter, loss-of-signal activity can be used to understand changes in the enzymatic activity as they relate to the gene SGK1. Furthermore, this assay endpoint can be referred to as a primary readout, because this assay has produced […] where this one serves a enzymatic activity function. To generalize the intended target to other relatable targets, this assay endpoint is annotated to the kinase intended target family, where the subfamily is serine/threonine kinase.
Chain of human Serum/Glucocorticoid Regulated Kinase 1 (SGK1), SGK1 (gene 6446) (O00141 whole entry, looked up): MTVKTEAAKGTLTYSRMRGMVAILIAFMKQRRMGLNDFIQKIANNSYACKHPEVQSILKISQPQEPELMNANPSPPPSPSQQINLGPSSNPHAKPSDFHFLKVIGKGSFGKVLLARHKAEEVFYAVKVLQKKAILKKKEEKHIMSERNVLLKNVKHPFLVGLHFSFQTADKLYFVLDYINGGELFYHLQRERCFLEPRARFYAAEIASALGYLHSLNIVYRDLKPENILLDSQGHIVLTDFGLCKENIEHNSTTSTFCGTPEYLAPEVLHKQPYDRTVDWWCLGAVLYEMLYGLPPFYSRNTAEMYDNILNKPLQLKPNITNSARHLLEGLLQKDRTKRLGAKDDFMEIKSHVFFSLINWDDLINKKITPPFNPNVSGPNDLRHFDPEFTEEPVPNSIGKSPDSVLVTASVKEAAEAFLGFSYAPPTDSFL
Binding assays used specific radioligands (tritiated, iodinated) with non-radioactive competitive displacement ligands in agonist or antagonist protocols (as indicated) and various reference compounds and inhibitors to titrate specific binding to receptors and transporters. Most enzyme assays (CYPs, kinases, phosphatases, proteases, HDACs) used recombinant protein and specific substrates (fluorescence mostly, some colorimetric and radioactive) and inhibitors, followed by a biochemical separation of substrate and product. All assays for the biochemical HTS were initially run in duplicate at a single concentration (10 uM for CYP450 assays and 25 uM for all others). […]
For the compound `S=C([S-])NCCNC(=S)[S-].[Mn+2]`, the AC50 was 10.6 µM (active).

Take `O=C(Nc1ccc([N+](=O)[O-])cc1Cl)c1cc(Cl)ccc1O`: the result was inactive.

For `N#CSCSc1nc2ccccc2s1`, the compound was classed as inactive.
